# Test results: PubChem BioAssay (Tox21)
# Unmarked numbers belong to inactive results. The source made the active and inactive calls. The call rests on the fitted dose curve; in most records, active means well fitted curve in the direction sought with a large enough effect in the repeat runs; inconclusive means weak or mixed curves; inactive means flat fitted curve, though single readings scatter.
# Assay: qHTS assay to test for compound auto fluorescence at 590 nm (red) in HepG2 cell free culture (AID 720684)
# Details: cell-free medium autofluorescence, red 540/590 nm; series mostly up to 91.3 µM
# Description: U.S. Tox21 Program National Center for Advancing Translational Sciences [NCATS] NIH Chemical Genomics Center [NCGC] U.S. Environmental Protection Agency [EPA] National Institutes of Environmental Health Sciences [NIEHS] National Toxicology Program [NTP] U.S. Food and Drug Administration [FDA] Tox21 Assay Overview: Compound auto fluorescence often interferes with screening of the compound library against various biological targets and signaling pathways. Some of these compounds may have fluorophoric properties. Such properties may interfere with the assay outputs resulting in false positives and/or negatives. To decrease such complications and ensure the compound activities are relevant in terms of biological response, the Tox21 10K compound library was screened for auto fluorescence. From the fluorophores used as reporter signals in our screening assays, the auto fluorescence equivalencies of compounds against three fluorophores have been evaluated: Triamterene, Fluorescein and Rose Bengal sodium for blue, green and red fluorescence, respectively. The fluorescence intensities were measured using Excitation/Emission wavelengths at 405/460nm, 485/535nm and 540/590nm for blue, green and red labels, respectively. This assay includes the red fluorescence data.
# Tox21 Assay Protocol Summary: 5 uL of culture medium (MEM containing 10% FBS) per well was dispensed into black wall/clear bottom 1536-well plates using a Multidrop Combi Dispenser (ThermoFisher Scientific, Waltham, MA). After 23 nL compound or DMSO vehicle was transferred into assay plate by a pintool work station (Kalypsys, San Diego, CA), fluorescence intensities in the assay plates were measured by an Envision (PerkinElmer, Shelton, CT) plate reader using three labels for measuring blue, green and red fluorescence at […] 460, 535 and 590nm respectively.
# On the % scale 0 is the no-effect control and ±100 the full control effect.
SMILES,outcome,"fluorescence, % of Rose Bengal"
COc1ccc(C(=O)c2ccc(C)cc2)c(O)c1,inactive,–
CCc1cnc(C(=O)O)c(C(=O)O)c1,inactive,–
C=CC(C)(O)CC/C=C(/C)CCC=C(C)C (stereo not given),inactive,–
COC(=O)/C=C/C(C)=C\C=C\C(C)=C\C=C\C=C(C)\C=C\C=C(C)\C=C\C(=O)O,inactive,–
CC(C)CCCCCCCOC(=O)c1ccc(C(=O)OCCCCCCCC(C)C)c(C(=O)OCCCCCCCC(C)C)c1,inactive,–
Clc1cc(Cl)c2c(c1)N=C1CCCCCN1C2,inactive,–
O=S(=O)(O)c1cc(Cl)c(Cl)cc1Cl,inactive,–
CC(C)(Cc1c[nH]c2ccccc12)NCC(O)COc1ccccc1C#N (stereo not given),inactive,–
C/C(=C(\CCO)SS/C(CCO)=C(\C)N(C=O)Cc1cnc(C)nc1N)N(C=O)Cc1cnc(C)nc1N,inactive,–
Cc1c(N=C=O)cccc1N=C=O,inactive,–
CCCCCCCCCCCCCCCCCCCl,–,-0.217% [at 3.72 µM]
CCCC1CCOC(C)S1 (stereo not given),inactive,–
C=Cc1ccc(C=C)cc1,inactive,–
CC1(C)CC(=O)CC(C)(C)N1,inactive,–
O=P(c1ccccc1)(c1ccccc1)c1ccccc1,inactive,–
C[C@@H](O)[C@H]1C(=O)N2C(C(=O)O)=C(S[C@@H]3CN[C@H](CNS(N)(=O)=O)C3)[C@H](C)[C@H]12,inactive,–
O=C(O)c1c2ccccc2cc2ccccc12,inactive,–
Cc1cccc(C)c1NC(=O)CN1CCCC1,inactive,–
C/C(=C\C(C)CC(C)CC(C)C)C1CC(=O)OC1=O (stereo not given),inactive,–
O=C1c2ccccc2C(=O)c2c1ccc(O)c2O,inactive,–

SMILES,outcome,"fluorescence, % of Rose Bengal"
Cc1c(Nc2ncccc2C(=O)O)cccc1C(F)(F)F,–,0.0144% [at 18.6 µM]
O=C1C=CCCC1,inactive,–
C=CC(=O)OCCCCCCCCCC,inactive,–
CC(C)(C)c1ccc(CCC=O)cc1,inactive,–
OCCc1ccncc1,inactive,–
CC(C(=O)O)c1ccc2c(c1)Cc1cccnc1O2 (stereo not given),inactive,–
CCCCCCCCOCCCN,inactive,–
O=C(O)COCC(=O)O,inactive,–
C1=COCCC1,inactive,–
Nc1nc(Cl)nc2c1ncn2[C@H]1C[C@H](O)[C@@H](CO)O1,inactive,–
CCC(C)C1N=C(C)C(C)S1 (stereo not given),inactive,–
COC(=O)c1cc(Cl)ccc1[N+](=O)[O-],inactive,–
O=C(O)CNc1ccccc1,inactive,–
NCCOCCOCCN,inactive,–
CCCCCCCCCCCC(=O)OCC,inactive,–
CC(CN=Cc1ccccc1O)N=Cc1ccccc1O (stereo not given),inactive,–
Cc1cc(N)n(-c2ccccc2)n1,inactive,–
Oc1ccc(CCNCCCCCCNCCc2ccccc2)cc1O,inactive,–
OCCCO,inactive,–
CC/C=C\CCO,inactive,–
